This is an account of results in PubChem BioAssay (NCATS).

Inconclusive results are not listed. A call without a number means that no potency is given here. The source made the active and inactive calls. Calls come from the whole dose curve; as a rule, active = well fitted cell-killing curve with a large enough effect; inconclusive = small, poorly fitted or top-dose-only effect; inactive = flat fitted curve, though single readings scatter.
Potency is the fitted concentration of half-maximal effect.

This experiment is described as follows: Cell Viability - LYMP2-010 (AID 981). Note: nearly all actives have a fitted effect of over 55% in size. Particulars: LYMP2-010 lymphoblastoid cell viability, qHTS; series mostly up to 92.2 µM. An excerpt: NIH Chemical Genomics Center [NCGC]
NIH Molecular Libraries Screening Centers Network [MLSCN]
National Institutes of Environmental Health Sciences [NIEHS]
National Toxicology Program [NTP]
We have developed a 1536-well cell-based assay for quantitative high throughput screening (qHTS) against a number of cell lines to determine in vitro cytotoxicity of small molecules. This particular assay uses a human lymphoblastoid cell line (LYMP2-010) purchased from Coriell Institute for Medical Research.
NCGC Assay Protocol Summary:
The CellTiter-Glo luminescent cell viability assay (Promega) is a homogeneous method to measure the number of viable cells in culture. The end point readout of this assay is based on quantitation of intracellular ATP, an indicator of metabolic activity, using the luciferase reaction. Luciferase catalyzes the oxidation of beetle Luciferin to oxyluciferin and light in the presence of ATP. The luminescent signal is proportional to amount of ATP present.
Using the CellTiter-Glo luminescent cell viability assay, the amount of cellular ATP was measured in the lymphoblastoid cell line with complete culture medium following compound treatment for 24 hours. The assay was performed in opaque white Kalypsys 1536-well plates. In the screen, tetraoctylammonium bromide was used as positive control. Library compounds were measured for their ability to cause acute toxicity in the cell line, as reflected by a decrease in intracellular ATP levels, in a concentration-dependent manner. […] AC50 values were determined from concentration-response data modeled with the standard Hill equation.
qHTS protocol for CellTiter Glo lymphoblastoid cellular assay
[Step] [Parameter] [Value] [Description]
1. Reagent; 5 uL; 2500 lymphoblastoid cells/well
2. Time; 5 hr; 37 C incubation
4. Controls; 23 nL; Tetraoctylammonium bromide 6.4pM to 92 uM
5. Time; 24 hr; 37 C incubation
6. Reagent; 5 uL; CellTiter Glo reagent
7. Time; 30 min; Room Temperature
8. Detection; Luminescence; Viewlux plate reader
Keywords: cell viability, cytotoxicity, lymphoblastoid cell line, luminescence, NTPHTS, NTPHTS_NCGC, NIEHS, DSSTox, MLSMR, MLSCN, NIH Roadmap, qHTS, NCGC
(In general: Quantitative high-throughput screening tests each substance at several concentrations.)
For `O=C(Cc1ccccc1)OCc1ccccc1`, the Potency entry was “inactive”.
Under `O=[N+]([O-])c1ccc(Cl)c(Cl)c1Cl` stands “inactive”.
Under `Nc1ccc(Cl)c(Cl)c1` stands “inactive”.
As for `O=[N+]([O-])c1ccccc1-c1ccccc1`, the entry is “inactive”; as for `ClCCOCCCl`, “inactive”.
Consider `O=[N+]([O-])c1ccc(Cl)cc1`, for which the Potency result is “inactive”.
As for `c1ccc(C2CO2)cc1` (stereo not given), the entry is “inactive”; as for `Cc1coc2c1CCC(C)C2` (stereo not given), “inactive”.
In the case of `CN(C)c1ccc(N(C)C)cc1`, the Potency is 50.1 µM (active).
As for `Oc1cc(Cl)c(Cl)c(Cl)c1Cl`, the entry is “inactive”; as for `ClCC(Cl)Cl`, “inactive”; as for `CCCCC(=O)Cl`, “inactive”.
Under `Cc1cc(N=Nc2ccccc2C)ccc1N` stands “inactive”; under `Nn1cnnc1`, “inactive”; under `O=[N+]([O-])/C=C/c1ccccc1`, 50.1 µM (active).
As for `CCCCCOC(=O)c1ccccc1C(=O)OCCCCC`, the entry is “inactive”; as for `Cc1ccccc1[N+](=O)[O-]`, “inactive”.
Turning to `Brc1cccc(-c2ccccc2)c1`, the Potency result was “inactive”.
Under `OCCBr` stands “inactive”.
Under `O=NN1CCCCC1` stands “inactive”; under `CCCCCc1cc(O)cc(O)c1`, “inactive”; under `C[N+](=O)[O-]`, “inactive”.
Under `N#CC(O)c1ccccc1` (stereo not given) stands “inactive”; under `C=CCO`, “inactive”.
As to `ClC(Cl)Br`, the Potency result is “inactive”.
As for `N#C/C=C/C#N`, the Potency is 31.6 µM (active).
As for `N#CCCCCC#N`, the entry is “inactive”; as for `CCCCCC[N+](=O)[O-]`, “inactive”; as for `O=[N+]([O-])c1ccc2c3c(cccc13)CC2`, “inactive”.
Under `Cc1ccc(N)c(N)c1` stands 12.6 µM (active).
Under `c1ccc(P(c2ccccc2)c2ccccc2)cc1` stands “inactive”; under `Nc1cccc(Cl)c1`, “inactive”.
With `NC1CCC(CC2CCC(N)CC2)CC1` (stereo not given), the Potency entry is “inactive”.
Under `CCN(CC)CCO` stands “inactive”; under `C=CCBr`, “inactive”; under `ClC(Br)Br`, “inactive”.
Under `C=CC(=O)OCCO` stands 50.1 µM (active); under `CC(C)C#N`, “inactive”.
As for `C/C=C/C=O`, the entry is “inactive”; as for `O=C(O)c1cc(Cl)ccc1Cl`, “inactive”.
